Source: PubChem BioAssay (EPA / NIEHS)
Results filed as inconclusive are left out. Activity calls are given as the source filed them. Rule for the calls: active = hit-call score of the fitted dose curve at least 0.9, where 1 is the maximum; inconclusive = response in the unintended direction; inactive = score below 0.9.

Test: TOX21_PR_LUC_Followup_Agonist_viability: Viability Assessment in the Tox21 HEK293 Progesterone Receptor (PR) Agonism Luciferase Follow-Up Assay (AID 2283941);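 note: loss of signal means cytotoxicity so actives lower viability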
Source text: TOX21_PR_LUC_Followup is a secondary assay for specificity for the TOX21_PR_BLA_Agonist assay. To differentiate true PR agonists from cytotoxic substances, this follow up assay is multiplexed with a cell viability assay.TOX21_PR_LUC_Followup_Agonist_viability is an assay readout measuring cellular ATP content and detected with CellTiter-Glo Luciferase-coupled ATP quantitation.TOX21_PR_LUC_Followup_Agonist_viability used a type of viability reporter where loss-of-signal activity can be used to understand changes in the cell viability. Furthermore, this assay endpoint can be referred to as a secondary readout, because this assay has produced multiple assay endpoints where this one serves a viability function. To generalize the intended target to other relatable targets, this assay endpoint is annotated to the cell cycle intended target family, where the subfamily is cytotoxicity.
Quality Control Precautions: Maintain cells below 85-90% confluence in culture medium. For assay purpose, the cells should be cultured in assay medium with 10% charcoal stripped FBS for 5 days with alternate day medium changed to fresh medium. Especially while in assay culture, the cells should not reach more than 85% confluence as they would become harder to detach if they reach over confluence.Assay Protocol: HEK293-PR-A-luc cells were dispensed at 3,000 cells/5 uL/well of culture medium into white wall/solid-bottom 1536-well plates using a Multidrop Combi (ThermoFisher Scientific, Waltham, MA) dispenser. After the assay plates were incubated at 37C and […] for 5 h, 23 nL of compounds dissolved in DMSO, positive controls or DMSO only was transferred to the assay plate by a Pintool station (Kalypsys, San Diego, CA). The plates were incubated at 37C and […] for 16 h. Then 4 uL of ONE-Glo reagent (Promega, Madison, WI) was added to each plate using a BioRAPTR Flying Reagent Dispenser (FRD) workstation (Beckman Coulter, Indianapolis, IN, USA) and luminescence was quantified on a ViewLux (PerkinElmer, Shelton, CT) plate reader after 30 min incubation at room temperature.

Compound | outcome
CCCCOC(=O)c1ccccc1C(=O)OCc1ccccc1 | inactive
Clc1ccc(C(c2ccc(Cl)cc2)C(Cl)(Cl)Cl)cc1 | inactive
O=[N+]([O-])c1ccc(Oc2ccc(Cl)cc2Cl)cc1 | inactive
C[C@]12C=CC3=C4CCC(=O)C=C4CC[C@H]3[C@@H]1CC[C@@H]2O | inactive
